Common to all, as to assay type: functional
The subject of test [1] is Plasmodium falciparum. In words: GSK_TCMDC: Inhibition of Plasmodium falciparum 3D7 in whole red blood cells, using parasite LDH activity as an index of growth. Test compounds present at 2uM.
Test [2] has as its system Plasmodium falciparum. In words: GSK_TCMDC: Inhibition of Plasmodium falciparum Dd2 in whole red blood cells, using parasite LDH activity as an index of growth. Test compounds present at 2uM.
Test [3] relates to HepG2. In words: GSK_TCMDC: Percent inhibition of human HepG2 cell line. Test compounds present at 10uM.

With `Br.N=C(N)c1ccc(C(=O)Nc2cccc(C(=N)N)c2)cc1`, the Inhibition in test [1] came to 88%; in test [2] it was 82%; in test [3] it was 13%.

`CCCCCN1C(=O)C(c2ccccc2)(c2ccccc2)N=C1N`: the Inhibition came out at 97% in test [1], 68% in test [2] and 18% in test [3].

As to `CN(C)c1ccc(NC2=NC(N)=NC(C)(C)N2)cc1`, the Inhibition in test [1] is 95%; in test [2], 5%; in test [3], 0%.

Consider `Cc1cccc2nc(-c3cccc(-c4cccc(NC(=O)NCc5ccccc5)c4)c3)[nH]c12`, for which the Inhibition came out at 94% in test [1], 27% in test [2] and 12% in test [3].

`COc1c(C2CCN(CCCCNC(=O)c3ccc(-c4ccc(Cl)cc4)c(OCC(N)=O)c3)CC2)ccc2c1CCCC2`: the values for the Inhibition in test [1], in test [2] and in test [3] were 97%, 11% and 43%, respectively.

With `CN1CCN(c2ccnc3ccc(NC(=O)Nc4ccc(-c5ccncc5)c5ccccc45)cc23)CC1`, the Inhibition in test [1] is recorded as 100%; in test [2], 84%; in test [3] it was 76%.

Consider `CN(C)c1ccc(-c2csc(C(=O)NC3CCCCN(Cc4ccc(C(C)(C)C)cc4)C3)c2)cc1.O=C(O)C(F)(F)F` (stereo not drawn), for which the Inhibition in test [1] amounted to 84%; in test [2], 55%; in test [3], 17%.

On to `OC(c1ccc2ccccc2c1)C1CN(CCc2ccccc2)CCC1(O)c1ccccc1` (stereo not drawn), for which the Inhibition in test [1] was determined as 99%; in test [2] it was 96%; in test [3], 1%.

Turning to `CCCCCCN(CCCCCC)CCCCNc1c2ccc(Cl)cc2nc2ccc(OC)cc12.Cl`, the Inhibition worked out at 100% in test [1], 94% in test [2] and 65% in test [3].

Turning to `CCNC(C)(C)CN(Cc1ccc(-c2ccc(C(F)(F)F)cc2)cc1)C(=O)Cn1c(SCc2ccc(F)cc2)nc(=O)c2c1CCC2.O=C(O)C(O)C(O)C(=O)O`, the Inhibition in test [1] was 95%; in test [2], 94%; in test [3], 99%.

On to `O=C(NCCCCCN1CCC(c2c[nH]c3ccccc23)CC1)c1ccc(Cl)c(Cl)c1`, for which the Inhibition in test [1] was 85%; in test [2], 10%; in test [3], 48%.

For `CCc1ccc(C2CCN(CCCCNC(=O)c3ccc(NC(=O)c4ccc(Cl)cc4)cc3)CC2)c(OCCO)c1`, the Inhibition in test [1] is given as 98%; in test [2], 100%; in test [3], 94%.

For the compound `Nc1nc2c(ncn2OC[C@H](CO)OCP(=O)(O)O)c(=O)[nH]1`, the Inhibition in test [1] came to 94%; in test [2], 61%; in test [3], 5%.

`CC(C)Cn1c(Sc2ccc(C#N)c([N+](=O)[O-])c2)nnc1-c1cccc(Cl)c1`: the Inhibition in test [1] amounted to 98%; in test [2], 95%; in test [3], 24%.

As for `O=C(Nc1ccc(-c2nc3ccccc3[nH]2)cc1)c1ccc([N+](=O)[O-])s1`, the Inhibition in test [1] is on record as 100%; in test [2] it was 77%; in test [3], 83%.

As to `Cc1ccc(O)c(C(=O)c2cnc3c(c2)c(-c2ccc(F)cc2)c(C#N)c(=O)n3C)c1`, the figures for the Inhibition in test [1], in test [2] and in test [3] were 93%, 56% and 17%, respectively.

With `CC1CN(C(=O)c2sc3ccccc3c2Cl)CC(C)O1` (stereo not drawn), the Inhibition came out at 100% in test [1], 98% in test [2] and 0% in test [3].

Take `CN(C)Cc1cccc(-c2ccc(NC(=O)c3ccc4c(=O)n(Cc5ccoc5)cnc4c3)cc2)c1`: the values for the Inhibition in test [1], in test [2] and in test [3] were 98%, 9% and 54%, respectively.

Take `C(=N\Nc1nccc2sc(-c3cccnc3)cc12)/c1ccncc1`: the results for the Inhibition in test [1], in test [2] and in test [3] were 100%, 94% and 65%, respectively.

As for `Cl.N#Cc1ccc(C=CC(=O)NC2CCC(CCN3CCc4ccc(-c5cnccn5)cc4CC3)CC2)cc1` (stereo not drawn), the Inhibition in test [1] is given as 100%; in test [2], 87%; in test [3], 37%.

As to `CC(C)N1CCN(C(CN2CCN(CCCOc3ccc(-c4ccccc4)cc3)CC2)c2ccc(F)cc2)CC1.Cl` (stereo not drawn), the Inhibition in test [1], in test [2] and in test [3] was 100% throughout.

As for `CC(C)C[C@@H](NC(=O)OC(C)(C)C)C(=O)Nc1ccc(Cc2ccc(NC(=O)[C@@H](CC(C)C)NC(=O)OC(C)(C)C)cc2)cc1`, the results for the Inhibition in test [1], in test [2] and in test [3] were 96%, 96% and 8%, respectively.

As for `COc1cc(OC)cc(-c2nn(-c3ccc([N+](=O)[O-])cc3C#N)c(=S)n2CC2CCCO2)c1` (stereo not drawn), the Inhibition in test [1] is 98%; in test [2], 75%; in test [3] it was 9%.

Regarding `O=C1CC(C(=O)O)CC(=O)N1`, the Inhibition in test [1] is recorded as 94%; in test [2], 88%; in test [3], 0%.

For `CS(=O)(=O)c1ccc(CCNCc2ccc(-c3cccc(-c4nc5ccccc5[nH]4)c3)cc2)cc1.O=C(O)C(F)(F)F`, the results for the Inhibition in test [1], in test [2] and in test [3] were 100%, 99% and 40%, respectively.

Take `N=C(Nc1ccccc1)Nc1cccc(Cc2ccc([N+](=O)[O-])cc2)n1`: the Inhibition was found to be 96% in test [1], 19% in test [2] and 28% in test [3].

For `Cc1cccc2nc(-c3ccc(-c4ccc(NC(=O)NCc5cccc(F)c5)cc4)s3)[nH]c12`, the figures for the Inhibition in test [1], in test [2] and in test [3] were 100%, 43% and 70%, respectively.

With `Cc1cc(-c2ccc(CNCc3ccc(F)cc3)cc2)ccc1S(=O)(=O)NCCN1CCCC1.O=C(O)C(F)(F)F`, the Inhibition was determined as 100% in test [1], 41% in test [2] and 95% in test [3].

In the case of `N#Cc1ccc(N2CCN(Cc3ccc(-c4ccc(-c5nc6cc(C(F)(F)F)ccc6[nH]5)cc4)cc3)CC2)nc1.O=C(O)C(F)(F)F`, the Inhibition in test [1] is listed as 100%; in test [2] it was 90%; in test [3], 19%.

For the compound `CCN(CC)CCCC(C)Nc1c(-c2ccc(Br)cc2)cnc2ccccc12` (stereo not drawn), the figures for the Inhibition in test [1], in test [2] and in test [3] were 100%, 95% and 7%, respectively.

Take `COCCn1c(C)cc(C(=O)CN2C(=O)NC(C)(c3ccc(C(C)(C)C)cc3)C2=O)c1C` (stereo not drawn): the Inhibition in test [1] is reported as 97%; in test [2] it was 96%; in test [3] it was 7%.

In general, Inhibition refers to the drop in the measured response relative to a control, in per cent.

The record behind these values is ChEMBL document CHEMBL1157539, “Thousands of chemical starting points for antimalarial lead identification” (Nature, 2010).
